Screening results as filed in PubChem BioAssay.
NS1 function inh – blocks influenza NS1 protein function; Potency, µM (series often up to 46.1 µM), inactives show at the top dose activity, positive = more growth; 270,000 tested, 0.4% active; AID 2326; also: potency is read from the fitted curve at half-maximal effect; actives are rising curves; nearly all actives have a fitted effect of over 50% in size
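Growth recovery, yeast-based: influenza A NS1 expressed in S. cerevisiae causes slow growth, and suppressors are detected by OD600. The parent strain without NS1 is used as positive control.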
Cruzain Triton – cruzain (T. cruzi) inhibition with detergent. P25779. purified cruzain, Z-FR-AMC fluorescence, 0.01% Triton. Potency, µM, inactives show max response, negative = inhibition, most hits filed as inhibitors. 200,000 tested, 0.43% active. AID 1478; active = well fitted curve in the direction sought with a large enough effect; inconclusive = small, poorly fitted or top-dose-only effect, or another doubt; inactive = no such curve, though single readings can be large; an effect the other way counts as inactive or inconclusive;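 also: potency is read from the fitted curve at half-maximal effect; plate controls were neutral wells for no effect and buffer without enzyme for full effect; nearly all actives have a fitted effect of over 40% in size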
Target sequence (P25779 123-467 limits assumed): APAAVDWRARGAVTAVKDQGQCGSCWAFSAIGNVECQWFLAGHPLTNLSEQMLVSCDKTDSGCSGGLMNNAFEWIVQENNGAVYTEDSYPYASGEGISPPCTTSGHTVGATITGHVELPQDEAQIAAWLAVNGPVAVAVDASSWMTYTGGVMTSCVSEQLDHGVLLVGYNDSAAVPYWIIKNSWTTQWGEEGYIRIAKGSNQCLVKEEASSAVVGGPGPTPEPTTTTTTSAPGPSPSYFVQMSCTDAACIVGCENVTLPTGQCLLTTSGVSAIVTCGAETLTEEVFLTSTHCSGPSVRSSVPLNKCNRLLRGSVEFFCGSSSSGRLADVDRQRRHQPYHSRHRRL
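Sodium acetate buffer (100 mM, pH 5.5) containing 5 mM DTT and 0.01% Triton X-100 hosted 1.5 nM cruzain and test compound for 15 min at room temperature. Cleavage of 2 uM Z-FR-AMC was then tracked by fluorescence.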
Cruzain inh noDet – blocks cruzain activity in detergent-free assay | P25779 | purified cruzain, Z-FR-AMC fluorescence, no detergent | Potency, µM, for inactives: max response, negative = inhibition, hits mostly inhibitors | 200,000 tested, 2.3% active | AID 1476; active = well fitted curve in the direction sought with a large enough effect; inconclusive = small, poorly fitted or top-dose-only effect, or another doubt; inactive = no such curve, though single readings can be large; an effect the other way counts as inactive or inconclusive;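 also: potency is read from the fitted curve at half-maximal effect; plate controls were enzyme without inhibitor for no effect and buffer without enzyme for full effect; nearly all actives have a fitted effect of over 40% in size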
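Detergent-free condition (0.00005% Triton X-100) in acetate buffer pH 5.5 with DTT. 1.5 nM enzyme and compound were pre-mixed 15 min, then 2 uM Z-FR-AMC substrate added; reaction progress from fluorescence change between first and third reads (60 s).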
Flu NS1 inh – influenza NS1 function inhibition validation | shares compounds with NS1 function inh | influenza NS1 function cell assay, 15-point titration | activity change, negative = inhibition, % at 32.9 µM | 1,400 tested, under 10 active | AID 492980; also: 0% is about no effect
PR8 titer – influenza NS1 inhibitors: inhibition of influenza A/PR/8/34 replication; virus titer (log TCID50), log10 TCID50 at 5 µM; AID 504647; 95 tested, 30% active; MDCK infected influenza A/PR/8/34, virus titer TCID50; stronger effect = lower value; shares compounds with NS1 function inh; call rule not given here
Active calls of the source: *; ? = inconclusive; / = not tested or not shown. The sample as a whole holds a higher share of hits than the screen did. Unless noted, calls follow the shape of the full dose curve.

SMILES | NS1 function inh | Cruzain Triton | Cruzain inh noDet | Flu NS1 inh | others
O=S(=O)(c1ccccc1)c1nc(-c2ccco2)oc1NCCCN1CCOCC1 | 7% | 14% | -8% | /
COc1ccc(N2CCN(C(c3ccccc3F)c3sc4nc(-c5ccco5)nn4c3O)CC2)cc1 (stereo unspecified) | / | -8% | 19% | /
NNC(=O)CNC(c1ccccc1)c1cc(Br)ccc1NC(=O)c1cccc(Cl)c1 (stereo unspecified) | 11µM* | -9% | -17% | 15
Cc1ccc(CSc2ncc(Cl)c(C(=O)Oc3ccc(F)cc3)n2)cc1 | / | -1% | -4% | /
CC(C)NC(=O)NC(=O)COC(=O)c1c2c(nc3ccccc13)CCC2 | 0% | / | / | /
Oc1ccc(NCc2ccc(OCc3ccccc3)cc2)cc1 | -4% | -16% | -15% | /
COc1ccc(-c2cccc(-c3cc(=O)oc4cc5c(cc34)OCO5)c2)cc1 | / | 4% | ? | /
O=C(O)c1cc(NS(=O)(=O)c2ccc(NC3CCCCC3)c([N+](=O)[O-])c2)cc(C(=O)O)c1 | 6% | / | / | /
Cc1cccc(N2C(=O)c3cccc4c(N5CCCCC5)c([N+](=O)[O-])cc(c34)C2=O)c1C | -5% | -6% | ? | /
S=C(NC12CC3CC(CC(C3)C1)C2)N1CCOCC1 | 6% | / | / | /
Cc1c(C(=O)NCC2CCCO2)sc2nc(-c3ccc(F)cc3)cn12 (stereo unspecified) | -20% | -2% | -17% | /
COc1cccc(CN2CC(O)=C(c3nc(-c4ccc(Cl)cc4)cs3)C2=N)c1 | 5µM* | -10% | 13µM* | 7
CCOC(=O)c1c(-c2ccco2)csc1N | 1.3µM* | -7% | -6% | ?
COc1ccc(-c2csc(C3=C(O)CN(Cc4ccc(Cl)cc4)C3=N)n2)cc1OC | -1% | -6% | -10% | /
Cc1ccc(SCC(=O)NC(=O)NCc2ccccc2)c(C)c1 | -8% | -8% | -16% | /
Cc1cccc(N2CCN(CC(=O)Nc3ccc(S(=O)(=O)N4CCOCC4)cc3)CC2)c1C | -22% | / | / | /
Cc1cccc2sc(N(CCCN(C)C)C(=O)c3cc4ccccc4oc3=O)nc12 | -1% | -5% | 4% | /
O=S(=O)(c1ccc2nc(-c3ccco3)c(-c3ccco3)nc2c1)N1CCOCC1 | 1µM* | 22µM* | 1% | -19
COc1cc(/C=N\NC(=O)c2ccc(-c3ccccc3)cc2)cc(Br)c1O | 9% | / | / | /
CSCC[C@H](NC(=O)[C@H](Cc1ccccc1)n1c(=O)[nH]c2ccccc2c1=O)C(=O)NCC1CCC(C(=O)O)CC1 (stereo partly specified) | 11µM* | / | / | 13
Cc1c(C)n(Cc2ccccc2)c2ccc(C(=O)N3CCN(c4ccccc4)CC3)cc12 | / | -2% | ? | /
CN(Cc1ccccc1)c1ccc(-c2nc(-c3ccncc3)no2)cc1[N+](=O)[O-] | / | -2% | 11% | /
COc1ccc(/C=C(/NC(=O)c2ccc(OC)cc2)C(=O)NCCc2c[nH]c3ccccc23)cc1 | ? | -7% | ? | /
CCOc1ccc(NC(=S)NC(=O)c2cnn(CC)c2)c([N+](=O)[O-])c1 | -8% | / | / | /
COc1ccc(C2Nc3ccccc3C(=O)N2Cc2ccco2)cc1COc1ccc(NC(C)=O)cc1 (stereo unspecified) | 13µM* | -12% | ? | 10
SMILES | NS1 function inh | Cruzain Triton | Cruzain inh noDet | Flu NS1 inh | others
CC1CN(C)C(c2ccccc2)C(C)C12NC(=O)NC2=O (stereo unspecified) | ? | 9% | -3% | 0
CC1CC(C)CN(S(=O)(=O)N2CCCC(C(=O)NCc3ccccc3Cl)C2)C1 (stereo unspecified) | ? | / | / | -15 | PR8 titer=8
CCCC12CN3CC(CCC)(CN(C1)C3c1ccco1)C2=O (stereo unspecified) | -2% | / | / | /
CCOC(=O)c1ccc(N2CCN(c3cc(Cl)ccc3C)CC2)c(NC(=O)Nc2ccc(OCC)cc2)c1 | / | 0% | -1% | /
O=C(Cn1nnc(-c2ccccc2)n1)NCc1ccco1 | -1% | 1% | -1% | /
NC(=S)N/N=C/c1ccccc1OCCSc1ccc(Cl)cc1 | 10µM* | 1.4µM* | 1µM* | ?
COc1ccc(C2NC(=O)NC(C)=C2C(=O)OC2CCC(C)CC2)cc1 (stereo unspecified) | ? | / | / | 6
Cc1ccc(C2CC(=O)N3CN(Cc4ccco4)CSC3=C2C#N)cc1 (stereo unspecified) | -7% | -3% | -5% | /
CCNC(=S)NCc1ccc2[nH]c(C)cc2c1 | 11µM* | -1% | 11% | 20
COc1cc(/C=N/NC(=O)CCc2c(C)n[nH]c2C)cc(OC)c1OC | -7% | -1% | 0% | /
COc1ccc(NC(=O)N2CCN(S(=O)(=O)c3ccc4c(ccn4C)c3)CC2)c(OC)c1 | / | -4% | 9% | /
Cc1ccccc1-n1nc(C(=O)O)c(C)c(C#N)c1=O | 2.8µM* | 1% | 2% | 12
CN(C)Cc1cc(O)c(O)c(CN(C)C)c1 | 1% | 3% | -4% | /
CC1=NN(Cc2cc(C(C)(C)C)c(O)c(C(C)(C)C)c2)C(=O)C1 | 14µM* | / | / | ?
CNc1nc(-c2ccc3c(c2)CCN3C(=O)c2ccccc2C)cs1 | 12% | / | / | /
COc1cccc(C(=O)N2CCN=C2SCc2cccnc2)c1OC | 1.6µM* | 0% | 6% | -15
O=C(O)CSc1nnc(-c2cccs2)n1-c1ccc(Cl)cc1 | ? | -2% | -8% | /
CCCCN(CCCC)CCNC(=O)Cn1nc(C)n2c(cc3sccc32)c1=O | / | -1% | -9% | /
c1ccc(-n2cnc3cc(NCc4ccncc4)ccc32)cc1 | ? | 1% | 8% | -11
Cc1nc(SCC(=O)Nc2ccc(F)cc2)c(C#N)c(C)c1CC(=O)c1ccc(Br)cc1 | 1% | -1% | ? | /
CC(/C=C1\SC(=S)N(CC(=O)O)C1=O)=C\c1ccccc1 | 2% | / | / | /
CN(Cc1cccc(F)c1)C(=O)c1ccc(S(=O)(=O)C(F)F)cc1 | 2.8µM* | -2% | -2% | 0
COc1ccc(-n2c(Cc3cccn3C)nnc2SCC(=O)Nc2ccccc2)cc1 | 6% | 0% | 4% | /
Cc1cccc(C(=O)Nc2ccc3nc(SCC(=O)N4CCc5ccccc54)sc3c2)c1 | / | -1% | ? | /
CCN(CC)S(=O)(=O)c1cc(-c2nn(C)c(=O)c3ccccc23)ccc1C | -19% | -3% | ? | /
CCCC(=O)OC(C(=O)Nc1cc(C(F)(F)F)ccc1Cl)c1ccccc1 (stereo unspecified) | 1% | -5% | 19% | /
COc1ccc(C(=O)Nc2ccc(-n3nncc3-c3ccc(OC)c(OC)c3)cc2)cc1 | / | 0% | 9% | /
Cc1cc(NC(=O)CSc2nnc(-c3ccccc3Cl)o2)no1 | -2% | / | / | /
CC1CCN(S(=O)(=O)c2ccc3c(c2)N(CC(=O)NCCCOC(C)C)C(=O)CO3)CC1 | ? | 0% | -2% | -24
